L3MBTL1 block = inhibitors of human L3MBTL1 | Q9Y468 | AlphaScreen L3MBTL1–H3K9me1 peptide binding | 0.66% of 230,000 active | Potency, µM (titrated, usually from 57.1 µM), most hits filed as inhibitors | AID 485360; also: nearly all actives have a fitted effect of over 60% in size
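Read-out is AlphaScreen signal from streptavidin donor and nickel chelate acceptor beads (10 ug/mL final each) bridging L3MBTL1 (50 nM) and biotinylated K9-monomethylated H3(1-15) peptide (75 nM), after 30 min compound exposure at room temperature.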
BAZ2B inh = inhibitors of human BAZ2B bromodomain; Potency, µM (titrated, usually from 114 µM), hits mostly inhibitors; AID 504333; AlphaScreen BAZ2B-H3K14Ac peptide displacement; 4.4% of 360,000 active; also: nearly all actives have a fitted effect of over 60% in size
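Multi-concentration screen (max 110 uM) measuring displacement of acetylated histone H3 peptide from BAZ2B by AlphaScreen, using 50 nM protein, 50 nM peptide and 10 ug/mL streptavidin donor plus Ni-chelate acceptor beads.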
HP1b chromo inh = HP1-beta chromodomain-methylated histone interaction inhibition. AlphaScreen HP1-beta / biotin-H3K9me3 peptide binding. Potency, µM (doses to about 114 µM), usual class: inhibitors. 0.56% of 390,000 active. AID 540317; also: nearly all actives have a fitted effect of over 70% in size
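HP1-beta protein (50 nM final) preincubated 30 min at room temperature with biotinylated H3(1-18)K9me3 peptide (50 nM) in PBS pH 7.4, 0.01% Tween-20, then compound added for 30 min. AlphaScreen streptavidin donor/nickel chelate acceptor beads (10 ug/mL final), 30 min dark, luminescence read.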
G9a block = inhibitors of human histone lysine methyltransferase G9a | Q96KQ7 | G9a H3K9 monomethylation, AlphaScreen, 2 h | Potency, µM (series often up to 102 µM), usual class: inhibitors | 8.8% of 350,000 active | AID 504332; also: nearly all actives have a fitted effect of over 75% in size
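AlphaScreen detection with an anti-monomethyl H3K9 antibody quantified product after a 2 h room-temperature reaction containing 500 nM biotinylated H3K9 peptide, 20 µM SAM and 20 nM enzyme, which had been preincubated 15 min with compound.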
JMJD2A Tudor = blocks the human JMJD2A Tudor domain. O75164. AlphaScreen JMJD2A-Tudor / H3K4me3 peptide binding. Potency, µM (doses to about 114 µM), most hits filed as inhibitors. 4.4% of 390,000 active; also: nearly all actives have a fitted effect of over 50% in size
Target sequence (O75164 whole entry, looked up, the tested form may be a part): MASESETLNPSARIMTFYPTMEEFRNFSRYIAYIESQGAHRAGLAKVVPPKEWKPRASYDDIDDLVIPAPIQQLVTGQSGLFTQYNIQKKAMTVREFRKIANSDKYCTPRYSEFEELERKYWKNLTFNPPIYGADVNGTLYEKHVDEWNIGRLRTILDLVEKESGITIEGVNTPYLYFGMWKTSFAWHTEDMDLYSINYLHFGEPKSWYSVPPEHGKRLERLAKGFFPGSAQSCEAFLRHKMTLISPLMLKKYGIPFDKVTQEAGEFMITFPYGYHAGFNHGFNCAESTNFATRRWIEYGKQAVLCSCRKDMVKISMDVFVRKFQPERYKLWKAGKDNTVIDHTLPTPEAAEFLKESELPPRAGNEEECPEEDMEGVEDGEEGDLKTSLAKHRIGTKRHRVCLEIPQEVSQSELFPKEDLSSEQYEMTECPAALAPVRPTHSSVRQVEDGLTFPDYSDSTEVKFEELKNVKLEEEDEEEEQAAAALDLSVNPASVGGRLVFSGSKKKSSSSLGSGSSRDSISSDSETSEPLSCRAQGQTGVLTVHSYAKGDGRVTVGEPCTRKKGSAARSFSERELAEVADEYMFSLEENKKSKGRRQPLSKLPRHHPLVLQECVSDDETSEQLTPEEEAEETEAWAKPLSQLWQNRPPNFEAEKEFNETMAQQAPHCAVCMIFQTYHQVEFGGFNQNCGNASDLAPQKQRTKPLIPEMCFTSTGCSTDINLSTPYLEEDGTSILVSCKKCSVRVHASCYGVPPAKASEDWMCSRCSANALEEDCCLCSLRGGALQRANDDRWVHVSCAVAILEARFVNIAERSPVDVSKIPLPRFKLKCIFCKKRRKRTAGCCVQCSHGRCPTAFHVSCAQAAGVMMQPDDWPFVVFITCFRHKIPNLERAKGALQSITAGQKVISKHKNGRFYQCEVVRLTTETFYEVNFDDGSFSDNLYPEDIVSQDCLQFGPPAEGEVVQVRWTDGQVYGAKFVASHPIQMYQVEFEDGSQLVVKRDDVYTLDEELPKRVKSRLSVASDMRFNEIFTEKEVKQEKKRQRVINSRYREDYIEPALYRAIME
Sfp PPTase inh = inhibitors of Bacillus subtilis Sfp phosphopantetheinyl transferase; Q9F4F7; Biochemical Sfp PPTase activity, qHTS; Potency, µM, hits mostly inhibitors; 3.5% of 310,000 active; AID 1490;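 also: the enzyme is Sfp with the accession as filed and its product quenches rhodamine fluorescence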
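After 15 min at room temperature with compound, 15 nM Sfp received 5 uM rhodamine-CoA plus 12.5 uM BHQ-2-ybbR (50 mM Hepes pH 7.6, 10 mM MgCl2). Rate came from the fluorescence difference over 30 min, ex 525/em 598 nm.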
A number is an active result; – = inactive; ? = inconclusive; · = not tested or not shown; ! = not active in a repeat; [ ] = dose if it differs, or a comment. The list is not random: actives were taken first. Their share in the collection is about 12%. Calls follow the shape of the dose curve; as a rule, active = well fitted curve in the direction sought with a large enough effect; inconclusive = small, poorly fitted or top-dose-only effect, or another doubt; inactive = no such curve, though single readings can be large; an effect the other way counts as inactive or inconclusive.

SMILES	L3MBTL1 block	BAZ2B inh	HP1b chromo inh	G9a block	JMJD2A Tudor	Sfp PPTase inh
O=c1c2oc3ccccc3c2n(Cc2ccc(Cl)cc2)c(=O)n1Cc1ccco1	·	?	–	–	–	·
COc1nc(-c2ccc(C)cc2)ccc1-c1noc(-c2ccc(C(C)(C)C)cc2)n1	·	–	–	–	–	·
CCc1ccccc1NC(=O)Cn1c(=O)n(-c2ccc(C)cc2)c(=O)c2cc(OC)c(OC)cc21	·	–	–	–	–	·
COCCCN1C(=O)c2ccccc2CC1(C)C(=O)NC1CCCCC1 (stereo not drawn)	·	–	–	–	–	·
O=C(O)c1ccc(/C=C2\CCCc3c2nc2ccccc2c3C(=O)O)cc1	·	–	–	?	–	–
CC(C)Nc1oc(-c2cccc3ccccc23)nc1C#N	–	–	–	45µM	–	–
Cn1c(N/N=C/c2cc3ccccc3nc2Cl)nc2ccccc21	–	–	–	–	–	79µM
CN(C)c1cccc(C(=O)NNC(=S)NC2CC3CCC2C3)c1 (stereo not drawn)	–	–	?	50µM	?	–
Cc1ccc(N2CC(NC(=O)c3cccs3)CC2=O)cc1C (stereo not drawn)	·	–	–	?	–	·
CN(C)Cc1nc2ccccc2c(=O)n1Cc1nc(-c2cccc([N+](=O)[O-])c2)cs1	–	–	?	?	?	–
CCCc1cc2c(=O)c(-c3nc4ccccc4s3)c(COCC(=O)O)oc2cc1O	·	–	–	50µM	?	–
[O-]/C(=C(\C(=S)Nc1cccc2ccccc12)[n+]1cccc(CO)c1)c1ccc(Cl)s1	·	31.6µM	–	39.8µM	?	–
S=c1[nH]nc(Cc2noc3ccccc23)n1-c1ccccc1	–	–	–	2.8µM	11µM	–
CCOc1ccc(C(c2c(O)cc(C)n(CCOC)c2=O)N2CCN(c3ccccc3F)CC2)cc1 (stereo not drawn)	·	–	–	?	–	·
CC1=C(C(=O)O)N2C(=O)C(NC(=O)c3nn(C)c(C)c3Cl)C2SC1 (stereo not drawn)	·	–	–	8.9µM	?	11µM
CC(C)c1ccc(NC(=O)c2cc3c(=O)oc4ccccc4c3s2)cc1	·	–	–	–	–	·
COc1cc(NC(=S)NC(C)(C)C)c(OC)cc1Cl	–	–	–	?	?	–
Cc1ccc(-c2csc3nc(CN(C)Cc4ccccc4)[nH]c(=O)c23)cc1	–	·	–	?	–	–
CSc1ccccc1C(=O)NCC(c1ccco1)N(C)C (stereo not drawn)	·	–	–	40µM	–	–
Cc1nnc(SCc2cc([N+](=O)[O-])cc3c2OCOC3)n(N)c1=O	–	–	–	–	–	–
O=C(Cn1nc(C(F)F)cc1C(F)F)NNC(=S)Nc1ccc([N+](=O)[O-])cc1	–	–	–	20µM	?	–
O=C(CN1CSCC1=O)N1CCN(S(=O)(=O)c2cc(C(F)(F)F)ccc2Cl)CC1	–	–	–	–	–	·
CCOc1ccc(Oc2nc(NCC(C)C)nc(NC(C)(C)C)n2)nn1	·	–	–	–	–	·
Nc1cccc(C(=O)OCC(=O)Nc2cccc3c2C(=O)c2ccccc2C3=O)c1	–	–	–	–	–	–
CCCCC1=CC2=C(c3ccco3)C(=O)C(C)(OC(=O)c3ccc(OC)cc3)C(=O)C2=CN1Cc1ccccc1 (stereo not drawn)	·	?	–	–	?	45µM!
SMILES	L3MBTL1 block	BAZ2B inh	HP1b chromo inh	G9a block	JMJD2A Tudor	Sfp PPTase inh
Cc1cccc(C)c1-n1ncc(C(=O)NCCCN2CCC(C)CC2)c1C1CCN(C(=O)OC(C)(C)C)CC1	·	–	–	–	–	·
COc1ccc(-c2cc(C(=O)Oc3ccc(Br)cc3)c3ccccc3n2)cc1	·	–	–	–	–	·
COC(=O)CCn1cnc2onc(-c3cc(F)cc(F)c3)c2c1=O	·	–	–	–	–	·
C=CCn1c(COc2ccc(F)cc2)nnc1SCC(=O)NC(=O)NCc1ccco1	?	?	–	?	?	–
CCNc1oc(-c2cccc3ccccc23)nc1C#N	·	–	–	–	–	–
CCOc1ccc(N=C2NN=C(c3cc(C)n(CC4CCCO4)c3C)CS2)cc1 (stereo not drawn)	–[11.4 µM]	70.8µM	?	15.8µM	?	56.2µM
S=c1[nH]nc(-c2cc3ccccc3o2)n1Cc1ccccc1	–	?	–	1.1µM	–	–
CC(=O)Oc1ccc2c(c1)O/C(=C\c1ccncc1)C2=O	–	–	–	·	–	–
CN1CCN(c2ncc3ncc(=O)n(C[C@H]4CCCO4)c3n2)CC1	·	·	·	–[0.501 µM]	·	–
O=c1c(N2CCN(c3cccc(Cl)c3)CC2)csc2ccccc12	·	?	–	?	39.8µM	·
Cc1ccc(Cl)cc1-n1c(=O)cc(N2CCN(c3ccc(F)cc3)CC2)[nH]c1=O	·	–	–	–	–	·
C/C(=N\NC(=S)Nc1c(C)cccc1C)c1ccc(OC(F)F)cc1	–	–	–	8.9µM	?	–
CC(OC(=O)c1ccc(Cl)c(S(=O)(=O)N2CCOCC2)c1)C(=O)NC1CCCCC1C (stereo not drawn)	·	–	–	–[0.501 µM]	–	–
CCCCSc1nc2c([nH]1)c(=S)n(C)c(=O)n2C	·	·	–	·	–	·
O=C(CSc1nc2ccccc2c(=O)n1-c1ccccc1)NC(=O)CN1CCCC1=O	?	79µM	–	50µM	–	–

Assay outcomes (PubChem BioAssay)
